Measurements: PubChem BioAssay (EPA / NIEHS)
“And” between values parts separate entries of the source, which are not always exact repeats. Equal entries are not always repeated. The source holds several records for some structures; these can differ, active in one and inactive in another. The source made the active and inactive calls. Rule for the calls: active = hit-call score of the fitted dose curve at least 0.9, where 1 is the maximum; inactive = score below 0.9.

read-out: Macrophage colony-stimulating factor (MCSF), CSF1 (gene 1435); assay: BSK_LPS_MCSF: BioMAP Diversity Plus: LPS Assay for Macrophage colony-stimulating factor (MCSF) Biomarker Activity (AID 2283083); conditions: primary human HUVEC with PBMC; actives raise or lower the signal
Method: BSK_LPS is a cell-based, multiplexed-readout assay that uses umbilical vein endothelium and peripheral blood mononuclear cells, a human vascular primary cell co-culture, with measurements taken at 24 hours after chemical dosing in a 96-well plate.BSK_LPS_MCSF is an assay component measured in the BSK_LPS assay. It measures M-CSF antibody related to regulation of gene expression using ELISA technology.Data from the assay component BSK_LPS_MCSF was analyzed into 1 assay endpoint. This assay endpoint, BSK_LPS_MCSF, was analyzed with bidirectional fitting relative to DMSO as the negative control and baseline of activity. Using a type of binding reporter, gain or loss-of-signal activity can be used to understand changes in the signaling as they relate to the gene CSF1. Furthermore, this assay endpoint can be referred to as a primary readout, because this assay has produced multiple assay endpoints where this one serves a signaling function. To generalize the intended target to other relatable targets, this assay endpoint is annotated to the cytokine intended target family, where the subfamily is colony stimulating factor.
The levels of cell surface (or secreted, indicated by the prefix "s") biomarker endpoints were measured by ELISA. Overt cytotoxicity to cells in confluent adherent cultures (all systems other than the BT system) was assessed by measuring total protein levels using sulforhodamine B (SRB) staining in parallel cultures at the time of biomarker measurements, indicated as SRB endpoints. For proliferation assays for adherent cell types, individual cell types are cultured at sub-confluence and relative cell numbers quantified by SRB staining at time points optimized for each system (48 h: 3C and CASM3C systems; 72 h: BT and HDF3CGF systems; 96 h: SAg system). SRB was performed by staining cells with 0.1% SRB after fixation with 10% TCA and reading wells at 560 nm.Viability and proliferation of PBMC (T cells) was quantified by Alamar Blue reduction for the SAg and BT systems. For PBMC viability (referred to as PBMC Cytotoxicity within the assay endpoint names), cells were plated (75,000/well in a 96-well plate) and then chemical samples added for 1 h before addition of activators, SEB and TSST-1 (20 ng/mL final concentration each). Cells were incubated for 90 h. Then, Alamar Blue (20 uL/well) (Invitrogen, Cat DAL1100) was added for 6 h, and the plates were read with a fluorescence microplate reader at 546/580 nm (excitation/emission). For PBMC proliferation, cells were plated and activated as above but incubated for only 16 h prior to addition of Alamar Blue. Plates were read after 6 h.

Row | SMILES | outcome | AC50
1 | O=C(N[C@H]1CN2CCC1CC2)c1cc2ccoc2cn1 | inactive | 
2 | O=C(O)C(F)(F)C(F)(F)C(F)(F)C(F)(F)C(F)(F)C(F)(F)C(F)(F)C(F)(F)F | inactive | 
3 | NS(=O)(=O)C(F)(F)C(F)(F)C(F)(F)C(F)(F)C(F)(F)C(F)(F)C(F)(F)C(F)(F)F |  | 30.9 µM (active) and 54.9 µM (active) and 51.8 µM (active)
4 | O=C(O)C(F)(F)C(F)(F)C(F)(F)C(F)(F)C(F)(F)C(F)(F)C(F)(F)C(F)(F)C(F)(F)F | inactive | 58.7 µM (active) and 52.5 µM (active)
5 | CN(C)CCO | inactive | 
6 | CC1=C2C[C@H]3[C@@H](CC=C4C[C@@H](O)CC[C@@]43C)[C@@H]2CC[C@]12O[C@@H]1C[C@H](C)CN[C@H]1[C@H]2C | inactive | 
7 | CCCN(CCC)N=O | inactive | 
8 | CC#Cc1cc(C)nc(Nc2ccccc2)n1 | inactive | 
9 | CCOP(=S)(OCC)SCSC(C)(C)C | inactive | 
10 | O=S(=O)(O)C(F)(F)C(F)(F)C(F)(F)C(F)(F)F | inactive | 
11 | Clc1ccc(Cl)cc1 | inactive | 
12 | C[C@]12CCC(=O)C=C1CC[C@@H]1[C@@H]2CC[C@]2(C)C(=O)CC[C@@H]12 | inactive | 
13 | O=C(NC(=O)c1c(F)cccc1F)Nc1cc(Cl)c(OC(F)(F)C(F)F)c(Cl)c1 | inactive | 
14 | CCCCCCCCOC(=O)c1ccccc1C(=O)OCCCCCCCC | inactive | 
15 | CCC(C)c1cc([N+](=O)[O-])cc([N+](=O)[O-])c1O (stereo not given) |  | 20 µM (active)
16 | Cc1cc2c3c(c1)C(c1ccccc1)=N[C@@H](NC(=O)c1ccncc1)C(=O)N3CC2 |  | 4.6 µM (active)
17 | Cc1cc(O)ccc1Cl | inactive | 
18 | CCC(C)(c1ccc(O)cc1)c1ccc(O)cc1 |  | 20 µM (active)
19 | Clc1ccc(C(Cl)(Cl)Cl)cc1 | inactive | 
20 | CCSC(=O)N(CC)C1CCCCC1 | inactive | 

Row | SMILES | outcome | AC50
21 | CCNc1nc(NC(C)C)nc(SC)n1 | inactive | 
22 | Oc1ccc(Cl)cc1Cl | inactive | 
23 | Cc1ccccc1O | inactive | 
24 | C=CC(=O)NCNC(=O)C=C | inactive | 
25 | c1cc2ccc3cccc4ccc(c1)c2c34 | inactive | 
26 | CCCCCCCCCC[N+](C)(C)CCCCCCCCCC |  | 3.79 µM (active)
27 | O=C(NC(=O)c1cc(F)c(F)cc1Cl)Nc1cc(F)ccc1N1CCC(C(=O)O)CC1 | inactive | 
28 | Clc1ccc(C(c2ccccc2Cl)C(Cl)(Cl)Cl)cc1 (stereo not given) |  | 18.3 µM (active)
29 | CCCCCCOC(=O)c1ccccc1C(=O)OCCCCCC |  | 20 µM (active)
30 | CC(c1ccc(O)cc1)(c1ccc(O)cc1)c1ccc(O)cc1 |  | 26.4 µM (active)
31 | Oc1ccc(C(c2ccc(O)cc2)(C(F)(F)F)C(F)(F)F)cc1 |  | 20.1 µM (active)
32 | CCC(=O)O[C@H]1CC[C@H]2[C@@H]3CCC4=CC(=O)CC[C@]4(C)[C@H]3CC[C@]12C |  | 26 µM (active)
33 | Nn1cnnc1 | inactive | 
34 | C[C@]12CCC(=O)C=C1CC[C@@H]1[C@@H]2CC[C@@]2(C)[C@H]1CC[C@]2(C)O | inactive | 
35 | CN(C)c1nc(=O)n(C2CCCCC2)c(=O)n1C | inactive | 
36 | Nc1ccc(-c2ccc(N)cc2)cc1 | inactive | 
37 | Cc1cccc(C)c1N | inactive | 
38 | COc1ccc(O)c(C(C)(C)C)c1 | inactive | 
39 | Cc1ccccc1[N+](=O)[O-] | inactive | 
